Most compounds without a hit are left out; they make up all but 1.6% or so of the library.
KCNQ2 pot: potentiators of rat KCNQ2 potassium channel; Potassium voltage-gated channel subfamily KQT member 2 (Rattus norvegicus), O88943; CHO-K1 KCNQ2, FluxOR thallium flux fluorescence; hits give high values; B-score at 10 µM; 310,000 tested, 0.54% active;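 active means fluorescence ratio B-score at least 3 SD of library B-scores, with initial fluorescence B-score within 3 of them, cut at about 5.3 in these data; same plate scores as AID 2156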;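 further: B-score of peak minus minimum over baseline fluorescence ratio after K+ and Tl+ stimulus; positive B-score means potentiation of KCNQ2 with more thallium influx and brighter signal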
KCNQ2 inh: rat KCNQ2 potassium channel inhibitors, primary screen, cell-based, CHO-K1, FluxOR thallium flux, B-score; Potassium voltage-gated channel subfamily KQT member 2 (Rattus norvegicus), O88943; 310,000 tested, 1.1% active; B-score at 10 µM; 20 min; hits give low values;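 active means fluorescence ratio B-score at most minus 3 library SDs, with starting brightness B-score within 2 library SDs, cut at about -5.5 in these data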
Kir21 conf inh: mouse Kir2.1 channel blockers, retest, confirmation, cell-based, FluxOR thallium flux, duplicate. shares compounds with KCNQ2 pot. Kir2.1-expressing cells, FluxOR thallium flux fluorescence; hits give low values. Tl flux remaining, % of negative control (hits give low values), % at 10 µM. 2,300 tested, 41% active. AID 2032, 2009;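 active means Primary-screen hit whose thallium flux fell at least 3 control SD below untreated wells in both duplicates, with normal baseline fluorescence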;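 further: 0% = blank wells without stimulus and 100% = stimulated no-compound controls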
HEK293 ctr: counter-screen for Kir2.1 inhibitors: effect in parental HEK293 cells; 2,300 tested, 19% active; FluxOR signal as % of negative control (100 = no effect), % at 10 µM; shares compounds with KCNQ2 pot; FluxOR thallium flux fluorescence; 0% = unstimulated blank wells; AID 2105;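 active means dye signal at least 3 control SD above or below untreated wells in both duplicates, raw fluorescence within 3, either direction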;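 further: percent is based on the flux ratio of peak minus minimum fluorescence over baseline F0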
CHO-K1 ctr: nonspecific thallium flux increase in parental CHO-K1, confirmation, counter-screen for KCNQ2 potentiator project, cell-based, FluxOR thallium flux, duplicate; shares compounds with KCNQ2 pot; parental CHO-K1 cells, FluxOR thallium flux fluorescence; zero = vehicle mean+3SD, 100% = vehicle-minus-blank window; activity increase over 3SD of controls, % at 10 µM; 1,200 tested, 43% active;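 active means signal rise of at least 3 SD above the untreated control mean, in both duplicate wells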;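 further: counter screen of KCNQ2 potentiator hits so any rise reflects channel-independent effects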
KCNQ1 pot spec: human KCNQ1 channel potentiation off-target, confirmation, selectivity assay for KCNQ2 potentiator project, cell-based, CHO, FluxOR thallium flux | activation over 3SD threshold, % at 10 µM | shares compounds with KCNQ2 pot | 1,200 tested, 28% active | CHO KCNQ1 stable, FluxOR thallium flux fluorescence; beyond 3SD, as % of vehicle-control signal;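 active means fluorescence ratio rise of at least 3 SD of vehicle wells above their mean, in both replicate wells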;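 further: 0% = vehicle mean plus 3 SD and 100% = vehicle minus unstimulated blank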
KCNQ2 pot confirm: rat KCNQ2 channel potentiators, confirmation, cell-based, CHO, FluxOR thallium flux, duplicate; shares compounds with KCNQ2 pot; CHO-KCNQ2 cells, FluxOR thallium flux fluorescence; potentiation, less the hit threshold, % at 10 µM; 1,200 tested, 68% active; AID 2287, 2010;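 active means fluorescence ratio rising 3 SD or more over the vehicle control mean in both replicates, plus primary screen hit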;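 further: peak minus minimum thallium fluorescence divided by baseline after K/Tl stimulus; 0% = vehicle mean plus 3 SD and 100% = vehicle minus unstimulated blank difference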
Kir21 spec: mouse Kir2.1 channel activation off-target, confirmation, selectivity assay for KCNQ2 potentiator project, cell-based, HEK293, FluxOR thallium flux; 1,200 tested, 2% active; shares compounds with KCNQ2 pot; activity over 3SD threshold, % at 10 µM; AID 2345, 2010; HEK293 Kir2.1, FluxOR thallium flux fluorescence;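 active means fluorescence ratio rise of at least 3 SD above the vehicle-control mean, seen in both replicates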;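 further: 0% = vehicle mean plus 3 SD and 100% = vehicle minus no-stimulus blank window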
KCNQ2 W236L pot: potentiators of retigabine-insensitive KCNQ2 W236L, mechanism study for KCNQ2 potentiator project, cell-based, rat KCNQ2 W236L, CHO, automated patch clamp; shares compounds with KCNQ2 pot; automated patch clamp current; current increase over 3SD of negative controls (%), hits give high values, % at 25 µM; 940 tested, 10% active; AID 2558, 2010;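 active means current increase at least 3 SD of the untreated controls above them in both duplicate recordings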
The depositor's hits bear a star.

What do the screens show for `COCCNC(=O)Cn1cnc2sc(C)c(S(=O)(=O)N3CCC(C)CC3)c2c1=O`?
KCNQ2 inh: inactive

How did CCCC/C(O)=C1\C(=O)CCCC1=NCCc1c(C)[nH]c2ccc(OC)cc12 do in these assays?
KCNQ2 pot: 0.5; KCNQ2 inh: inactive

How did CCOc1ccc(C(C)=O)cc1CSc1nnnn1-c1ccc(O)cc1 do in these assays?
KCNQ2 inh: inactive; Kir21 conf inh: 62.0%*; HEK293 ctr: inactive

What do the screens show for `CCc1ccc(S(=O)(=O)NCc2csc(-c3ccccc3)n2)s1`?
KCNQ2 inh: inactive; Kir21 conf inh: 49.0%*; HEK293 ctr: inactive

What do the screens show for `NS(=O)(=O)c1ccc(CCNC(=O)CSc2nc3ccccc3c(=O)n2CCC(=O)N2CCCCC2)cc1`?
KCNQ2 pot: 1.97; KCNQ2 inh: inactive

Results for O=C(Nc1cccc2c1CCCC2)c1ccccc1Cl ?
KCNQ2 pot: 0.46; KCNQ2 inh: inactive

Results for COc1cccc(CC(=O)Nc2ccc3nc(C)sc3c2)c1 ?
KCNQ2 inh: inactive

What do the screens show for `Cc1cc(NS(=O)(=O)c2ccccc2)c(C)c(Cl)c1O`?
KCNQ2 inh: inactive; Kir21 conf inh: 69.0%*; HEK293 ctr: inactive

What do the screens show for `CCCCS(=O)(=O)/C=C\C1C2C=CC(C2)C1S(=O)(=O)CCCC` (stereo not given)?
KCNQ2 inh: inactive

Results for Cc1[nH]n(-c2ccccc2)c(=O)c1CCO ?
KCNQ2 pot: 0.23; KCNQ2 inh: inactive

How did O=C(c1ccccc1)c1ccc(OCC(O)CNCc2ccc(F)cc2)cc1 (stereo not given) do in these assays?
KCNQ2 inh: inactive; Kir21 conf inh: 25.5%*; HEK293 ctr: inactive

What do the screens show for `CCOC(=O)c1cc2c(=O)n3ccccc3nc2n(CCCOC)c1=NC(=O)c1ccncc1`?
KCNQ2 pot: 8.61*; KCNQ2 inh: inactive; Kir21 conf inh: inactive; HEK293 ctr: inactive; CHO-K1 ctr: -10.1; KCNQ1 pot spec: -13.2; KCNQ2 pot confirm: -27.5; Kir21 spec: -33.9

Results for Cc1ccc(S(=O)(=O)N2CCC(C(=O)OCC(=O)N3CCCC(C)C3)CC2)cc1C (stereo not given) ?
KCNQ2 inh: inactive

What do the screens show for `CC1CCC(CN2C(Nc3ccccc3)=NC[C@@H]2C)CC1` (stereo not given in full)?
KCNQ2 pot: 0.71; KCNQ2 inh: inactive

What do the screens show for `C=CCc1ccc(OCCn2nnc3ccccc32)c(OC)c1`?
KCNQ2 pot: 1.86; KCNQ2 inh: inactive

Results for CCOC(=O)C1CCN(C(c2cc3c(C)ccc(C)c3[nH]c2=O)c2nnnn2C2CCCCC2)CC1 (stereo not given) ?
KCNQ2 inh: inactive

What do the screens show for `Cc1ccc(CC(=O)O/N=C(\N)Cc2ccc([N+](=O)[O-])cc2)cc1`?
KCNQ2 inh: inactive

What do the screens show for `Cc1cccc(NCc2nc3ccccc3n2C)c1`?
KCNQ2 pot: 0.47; KCNQ2 inh: inactive

Results for CCCSC(=S)c1c(C)[nH]n(-c2ccccc2)c1=O ?
KCNQ2 pot: 9.79*; KCNQ2 inh: inactive; Kir21 conf inh: inactive; HEK293 ctr: 424.5%*; CHO-K1 ctr: 22.0*; KCNQ1 pot spec: -14.5; KCNQ2 pot confirm: 54.0*; Kir21 spec: 3.8*; KCNQ2 W236L pot: inactive

How did CS(=O)(=O)N1CCN(c2ccc(NC(=S)NC(=O)c3cccs3)cc2)CC1 do in these assays?
KCNQ2 inh: inactive

How did Cc1ccc(-c2cnc(-c3ccccc3C(=O)O)o2)cc1 do in these assays?
KCNQ2 pot: 0.07; KCNQ2 inh: inactive

What do the screens show for `C#CCNC(=O)C1=C[C@@H](c2ccc(C#C)cc2)C[C@@H](OCc2ccc(CO)cc2)O1`?
KCNQ2 inh: inactive; Kir21 conf inh: 65.5%*; HEK293 ctr: inactive

Results for CCCC(C(=O)NC1CCCC1)N(CC1CCCO1)C(=O)CNS(=O)(=O)c1ccc(F)cc1 (stereo not given) ?
KCNQ2 pot: 0.25; KCNQ2 inh: inactive

What do the screens show for `O=c1nc(SCc2ccccc2Cl)nc(-c2ccc(Cl)cc2)[nH]1`?
KCNQ2 pot: 11.5*; KCNQ2 inh: inactive; Kir21 conf inh: inactive; HEK293 ctr: 147.5%*; CHO-K1 ctr: 12.9*; KCNQ1 pot spec: -9.3; KCNQ2 pot confirm: 6.1*; Kir21 spec: -34.0; KCNQ2 W236L pot: inactive

Results for NC1=NC[C@H](Cc2ccc(O)cc2)N1CCCCC1CCCCC1 ?
KCNQ2 pot: 0.01; KCNQ2 inh: inactive

How did CCN(CC)CCCn1c(=S)[nH]c2ncccc2c1=O do in these assays?
KCNQ2 pot: 1.39; KCNQ2 inh: inactive

How did CC1=[N+]([O-])C(C)(C)C(c2ccc(Br)cc2)=[N+]1[O-] do in these assays?
KCNQ2 pot: 0.75; KCNQ2 inh: inactive

What do the screens show for `Cc1ccc(N(CCCCN2C(=O)c3ccccc3C2=O)C(=O)c2ccc(Cl)s2)cc1`?
KCNQ2 inh: inactive

Results for CC(=O)n1cc(C(C[N+](=O)[O-])SCCN)c2ccccc21 (stereo not given) ?
KCNQ2 pot: -7.34; KCNQ2 inh: -7.34*; Kir21 conf inh: 50.0%*; HEK293 ctr: 76.0%*

What do the screens show for `CCOC(=O)N1CCN(C(=O)CN(c2cccc(C)c2)S(=O)(=O)c2ccc(C)cc2)CC1`?
KCNQ2 pot: 1.05; KCNQ2 inh: inactive

High-throughput results: PubChem, Johns Hopkins Ion Channel Center
